# System: RIPK1
# Conditions: concentration: 1 μM, replicates: in singlicate; n = 1
# 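Note: KINOMEscan kinase panel screen.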
row,Compound,%Inh [%]
1,Cl.O=S(=O)(c1cccc(F)c1)c1ccc(Nc2ncnc3cc(Br)sc23)cc1Cl [GSK306886],29
2,O=C(NCCCN1CCCC1=O)c1cnc(NCc2cc(Cl)ccc2Cl)nc1NC1CCNCC1,0
3,Cl.Cn1ccc(-c2cccc(Nc3ccnc4cc(-c5nccs5)ccc34)c2)n1 [GW525701],0
4,CC(C)(C)OC(=O)NC1CCCN(c2cc(-c3ccc4c(N)n[nH]c4c3)nc(N)n2)C1 (stereo not drawn) [GSK2286096],0
5,Cn1ccc2ncnc(Nc3ccc(Oc4cccc(Cl)c4)c(Cl)c3)c21,0
6,O=C(Nc1ccccc1)Nc1ccc(Oc2ccc3nccn3n2)cc1,11
7,CSc1nn2c(=O)cc(N3CCOCC3)nc2n1Cc1cccc(Cl)c1Cl [GSK2347225],0
8,COC(=O)c1cccc(NC(=O)NCCNc2ccnc(Nc3ccc(F)cc3)n2)c1 [GSK1379883],22
9,CCn1c(-c2ccncc2)nc2cnccc21 [SB-735216],0
10,Fc1cccc(COc2ccc(Nc3ncnc4cc[nH]c34)cc2Cl)c1,13
11,O=C(Nc1n[nH]c2nc(-c3ccco3)c(Br)cc12)c1ccc(CN2CCCC2)cc1.O=C(O)[C@H](O)[C@@H](O)C(=O)O [SB-742352],33
12,CCC(CC)(CC)n1cnc2c(N)ncnc21 [SKF-97620],0
13,O=C(CCO)NCCn1ccc2ncnc(Nc3ccc(Oc4cccc(C(F)(F)F)c4)c(Cl)c3)c21,0
14,OCCOCCn1ccc2ncnc(Nc3ccc(Oc4cccc(Cl)c4)c(Cl)c3)c21,0
15,Clc1cccc(-c2nc(Nc3ccncc3)c3ccccc3n2)c1 [GW873004],25
16,COc1ccc(NC(=O)c2ccc(-c3cc(-c4nnc(C)o4)ccc3C)cc2)cc1 [GW595885],0
17,O=C(Nc1ccccc1F)NC1CCN(c2ccnc(Nc3ccc(F)cc3)n2)C1 (stereo not drawn) [GSK1379722],0
18,Nc1nc(-c2ccc3c(N)n[nH]c3c2)cc(N2CCCCC2)n1 [GSK2228768],0

row,Compound,%Inh [%]
1,CN1CCC(n2cnc(-c3ccc(F)cc3)c2-c2ccnc(NC3CCNCC3)n2)CC1 [SB-229482],0
2,Clc1cc(Nc2ncnc3cc[nH]c23)ccc1OCc1ccccn1,0
3,COc1cc2c(Nc3cccc(NC(=O)c4ccccc4)c3)ncnc2cc1OCCCN1CCOCC1 [GSK223810],0
4,CCc1nc(-c2cccc(N(C)S(=O)(=O)c3ccccc3)c2)c(-c2ccnc(Nc3ccc(N4CCN(C(C)=O)CC4)nc3)n2)s1 [GSK1645895],0
5,Cc1ccc(O)cc1Nc1cc(C(F)(F)F)nc2ccc(-c3ccncc3)cc12 [GW630823],13
6,c1ccc(-c2ccc3c(-c4ccnc(Nc5ccc6c(c5)OCCO6)n4)cnn3n2)cc1 [GW818941],3
7,CSc1ccc(NC2=C(c3ccccc3Cl)C(=O)NC2=O)cc1 [SB-342411],0
8,CS(=O)(=O)CCNCc1ccc(-c2ccc3ncnc(Nc4ccc(OCc5ccccc5)c(Cl)c4)c3c2)o1.Cl [GW574783],9
9,COc1cc2ncnc(Nc3ccc(OCc4ccccc4Br)c(Cl)c3)c2cc1OC.Cl [GI261590],0
10,CC(C)N1CCC(n2cnc(-c3ccc(F)cc3)c2-c2ccnc(N)n2)CC1 [SB-223132],4
11,Cn1cc(-c2ccc3c(c2)CCN3C(=O)Cc2cccc(C(F)(F)F)c2)c2c(N)ncnc21 [GSK2606414],75
12,COc1ccc(Nc2nccc(N3CCC(NC(=O)c4cccc(NC(C)=O)c4)C3)n2)cc1 (stereo not drawn) [GSK1379732],21
13,Nc1nc(-c2ccc3c(N)n[nH]c3c2)cc(N2CCC[C@@H](C(=O)Nc3ccccc3)C2)n1.O=C(O)C(F)(F)F.O=C(O)C(F)(F)F [GSK2288359],10
14,CN1c2ccc(-c3ccc(C(=O)NCCO)cc3)cc2-c2[nH]ncc2S1(=O)=O,1
15,N#Cc1ccc(Oc2ccc(Nc3ncnc4cc[nH]c34)cc2Cl)cc1,2
16,Cl.c1ccc(Cn2ncc3cc(Nc4ncnc5ccccc45)ccc32)cc1 [GW273749],7
17,Nc1nccc2scc(-c3ccc4c(c3)CCN4C(=O)Cc3cc(F)ccc3F)c12 [GSK2587663],83
18,Nc1nc(-c2cccnc2)c(-c2ccnc3ccccc23)s1 [GW684083],0

# Reference: article PMC5540273 (PLoS ONE, 2017)
